Among the data in PubChem BioAssay AID1578 (Sanford-Burnham Center for Chemical Genomics, 2009) are inhibition values, retold here.

One may read the inhibition as the drop in the measured response relative to a control, in per cent.

The whole screen tested about 290,000 compounds, of which about 3,000 (1%) were called active. Rule as the data show it: active = inhibition mostly above about 36% (no sharp cut-off); inactive = mostly below about 34%. Many of the other results were omitted from the sample, so actives are more common in it than they were.

The nature of the experiment: inhibition of NOD1-driven NF-kB reporter – cell-based, luminescence, uHTS, primary screen (AID 1578).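 Also: HEK-293T reporter cells stimulated with the NOD1 agonist gamma-tri-DAP.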 Particulars: NOD1-driven NF-kB luciferase reporter cells, at 4 µM, hits give high values. (In general: Reporter assays use an easily measured gene product as a stand-in for the process of interest.)
For the compound `Cc1oncc1C(=O)N1CCCC(CO)(Cc2ccc(F)cc2F)C1` (stereo unspecified), the inhibition is -6.9% (inactive).

In the case of `CC(C)N(C(=O)CO/N=C/c1cccc([N+](=O)[O-])c1)C(C)C`, the inhibition was -4.4% (inactive).

In the case of `CCc1ccc2[nH]c(=O)c(CN(CCCN3CCOCC3)C(=O)Nc3ccc(Cl)cc3)cc2c1`, the inhibition is -9.8% (inactive).

In the case of `CC(=O)Nc1cccc(NC(=O)c2ccc(C(=O)Nc3cccc(NC(C)=O)c3)nc2)c1`, the inhibition was -19.3% (inactive).

`C=CCN(CC=C)C(=S)NC(=O)c1ccc(OC)c(Br)c1`: the inhibition is 30.4% (inactive).

Regarding `FC(F)(F)c1ccccc1NC(=S)NN1CCOCC1`, the inhibition was -11.5% (inactive).

With `Brc1ccc(CSc2ncn[nH]2)cc1`, the inhibition is 19% (inactive).

Consider `CCOc1ccc(NCCC(O)c2ccc(F)cc2)cc1` (stereo unspecified), for which the inhibition was 34.5% (active).

As to `CCOc1ccc(C(=O)c2ccccc2C(=O)O)cc1OCC`, the inhibition is -35.3% (inactive).

For `COc1ccc2[nH]c3c(c2c1)CCC/C3=N\N`, the inhibition is -3.8% (inactive).

In the case of `Cc1cccc(-n2ncc3c(N4CCCC4)ncnc32)c1`, the inhibition is -40.5% (inactive).

In the case of `Cc1nc(N2CCN(S(=O)(=O)c3ccc(Br)cc3)CC2)c2c(C)c(C)sc2n1`, the inhibition is 3.7% (inactive).

Consider `Clc1ccccc1-c1ccc(CN2CCN(c3ccccc3)CC2)o1`, for which the inhibition was 7.9% (inactive).

As to `COc1ccc(-c2nnc(SCC(=O)c3cc(C)n(Cc4cccs4)c3C)o2)cc1`, the inhibition is -40.4% (inactive).

For `CCCCc1c(C)nc2ccc(Br)cc2c1SCCC#N`, the inhibition was 19.5% (inactive).

Regarding `COc1cc(C(=O)NCCNC(=O)c2cc(OC)c(C)c(OC)c2)cc(OC)c1C`, the inhibition is -45.1% (inactive).

`CCN1CCN(Cc2ccc(NC(=O)c3ccc(C)c(NC(=O)c4cccc(-c5cn[nH]c(=O)c5)c4)c3)cc2C(F)(F)F)CC1`: the inhibition was 72% (active).

On to `O=C(CCN1C(=O)[C@@H]2Cc3ccccc3CN2C1=O)NCc1ccc(Cl)cc1`, for which the inhibition is -7.8% (inactive).

Consider `Cc1c(-c2ccccn2)c(=O)[nH]n1-c1ccc(F)cc1`, for which the inhibition was -25.2% (inactive).

As to `CC1(C)CC(=O)C(C=NCC2CCNCC2)=C(O)C1`, the inhibition is -6.2% (inactive).

For the compound `O=C(Nc1nc2ccc(F)cc2s1)c1ccccn1`, the inhibition was 107% (active).

Turning to `CCOC(=O)c1cnn(-c2nc(C)nc3sc4c(c23)CCC4)c1N`, the inhibition was -33% (inactive).

For the compound `Cn1nnnc1SCC(=O)N1CCN(C(=O)c2ccco2)CC1`, the inhibition was -32.2% (inactive).

As for `COc1cc(S(=O)(=O)NCc2ccc3c(c2)OCO3)ccc1Cl`, the inhibition is -0.2% (inactive).

On to `Cc1ccc(-c2cn3nc(C)c(C)nc3n2)cc1`, for which the inhibition is 46.8% (inactive).

As to `O=C(Nc1ccc(O)cc1)/C(=C\C=C\c1ccccc1)NC(=O)c1ccccc1`, the inhibition is -13.3% (inactive).

Take `CCOc1ccc(Cl)cc1CNCCCSc1ncccn1`: the inhibition is 5.6% (inactive).

For `CN(CCCNC(=O)Cn1c(=O)c2cccn2c2ccccc21)Cc1ccccc1`, the inhibition is -17.1% (inactive).

In the case of `O=C(COc1ccccc1)Nc1ccc2[nH]ncc2c1`, the inhibition was -11.3% (inactive).

Take `CC1=NN2C(=N)/C(=C\c3ccc(SCc4ccccc4)o3)C(=O)N=C2S1`: the inhibition is 9.5% (inactive).

Take `Cc1ccc(C(C)C)c(OC/C(O)=C(\C#N)c2nc3ccccc3[nH]2)c1`: the inhibition is 36.3% (active).

As for `Cc1ccc(NCc2ccncc2)c(Br)c1`, the inhibition was 63.7% (active).

Consider `O=C(CSc1nn(-c2ccccc2)c(=S)s1)NC(=O)NCc1ccco1`, for which the inhibition is 17.4% (inactive).

For `CCOC(=O)c1cnn(-c2ccc(C(F)(F)F)cn2)c1N`, the inhibition is -92.9% (inactive).

Take `CCCCC(=O)Nc1cc(NC(=O)CC)ccc1Cl`: the inhibition is -13.8% (inactive).

Regarding `S=c1sc2c(N3CCN(Cc4ccccc4)CC3)ncnc2n1-c1ccccc1`, the inhibition is -6.8% (inactive).

As for `COc1cc(C2c3[nH]c4ccccc4c3C[C@@H]3C(=O)N(Cc4ccco4)CC(=O)N23)cc(OC)c1OC` (stereo partly specified), the inhibition was -4.3% (inactive).

Regarding `CC(=O)Nc1ccc(C(=O)c2ccccc2)cc1`, the inhibition was -1% (inactive).

Consider `COc1cc(/C=C/C(=O)OCC(=O)Nc2cc(C)c(C)cc2[N+](=O)[O-])ccc1O`, for which the inhibition was -8.4% (inactive).

Take `N#Cc1c(Cl)nc(SCc2ccccc2)nc1-c1ccccc1`: the inhibition was 32.4% (inactive).

Regarding `COc1ccc(OC)c(C(=O)NC2CC(C)(C)Cc3c2cnn3-c2ccccc2)c1` (stereo unspecified), the inhibition is 53.9% (active).

Consider `CCOC(=O)c1cc(C)n(CCc2ccccc2)c1C`, for which the inhibition was -18.3% (inactive).

Consider `C=CCSC1=NN2CCS(=O)(=O)N=C2S1`, for which the inhibition was -14.6% (inactive).

Regarding `c1ccc(-c2nnsc2-c2ccccc2)cc1`, the inhibition is 6.7% (inactive).

Regarding `Oc1ccc(/C=N\Nc2nncc(-c3ccccc3)n2)cc1`, the inhibition was 59.3% (active).

`COc1ccc(N=Cc2cc(Cc3ccccc3Cl)cc([N+](=O)[O-])c2O)cc1OC`: the inhibition is 62.4% (active).

Regarding `CC(C)(Cc1ccc(O)cc1)NC(=O)SCc1ccccc1`, the inhibition was 72.6% (active).

Consider `Cc1ccsc1C(=O)NNC(=O)C1C2C=CC(C2)C1C(=O)O` (stereo unspecified), for which the inhibition was 72.2% (active).

Turning to `Cn1c(O)c(C=Nc2ccc(N3CCOCC3)cc2)c(=O)n(C)c1=S`, the inhibition is -14.6% (inactive).

Turning to `COc1ccc2nc(N3C(=O)CNC3=S)sc2c1`, the inhibition is -9.5% (inactive).

Turning to `Cc1cccc(/N=C/c2c(C)[nH]n(-c3ccccc3)c2=O)n1`, the inhibition was -8.3% (inactive).

With `COc1ccccc1NS(=O)(=O)c1ccc2c(c1)NC(=O)C(C)S2` (stereo unspecified), the inhibition was 49.3% (inactive).

For `CCOC(=O)C1CCCN(C(=O)CCCn2nnnc2CN2CCC(C)CC2)C1` (stereo unspecified), the inhibition is -6.9% (inactive).

Turning to `O=C1c2ccccc2C(=O)c2c1ccc1c(=O)n(-c3ccccc3)[nH]c21`, the inhibition is 8.9% (inactive).

As for `CC/C=C/C(=O)N1CC2(CC(c3cccc(NC(=O)CC(c4ccccc4)c4ccccc4)c3)=NO2)C[C@@H]1C(N)=O` (stereo partly specified), the inhibition was -0.2% (inactive).

`COC(=O)N/N=C/c1ccc([N+](=O)[O-])s1`: the inhibition was -14.7% (inactive).

With `COc1ccc(-c2[nH]ncc2CN(C)Cc2cccnc2)c(OC)c1`, the inhibition is -16.3% (inactive).

`CCSc1nsc(NC(=O)Nc2cccc(OC)c2)n1`: the inhibition was 52.2% (inactive).

With `CCOc1ccccc1NC(=O)c1cc(C(=O)c2cc(OC)ccc2O)coc1=N`, the inhibition is -9.3% (inactive).

As to `COc1ccc(C(C(=O)NC2CCCC2)N(C(=O)c2ccoc2C)c2ccc(C)cc2)cc1` (stereo unspecified), the inhibition is -10.4% (inactive).

On to `NC(=O)COC(=O)C1CSC2(c3ccc(F)cc3)CCC(=O)N12` (stereo unspecified), for which the inhibition was -7.5% (inactive).

As for `O=C(O)CCCCCNCc1ccncc1`, the inhibition is -8% (inactive).

For the compound `CS(=O)(=O)N(CC(=O)N1CCCCC1)C1CCCCC1`, the inhibition is 9.1% (inactive).

On to `CN1CCN(c2ccc(NC(=O)c3ccco3)cc2Cl)CC1`, for which the inhibition is -46.7% (inactive).

Regarding `O=C(CSc1nnc(NC2CCCCC2)s1)Nc1ccc2c(c1)C(=O)c1ccccc1C2=O`, the inhibition was -43.3% (inactive).

Regarding `COc1ccc(CCNC(=O)c2ccc3c(c2)N(Cc2ccc(C)cc2)CCS3)cc1OC`, the inhibition was 8.4% (inactive).

For `COc1ccccc1C1CCN(Cc2ccc(C)cc2)CC1`, the inhibition is 4.9% (inactive).

In the case of `CCOC(=O)c1ccccc1NC(=O)c1cc2ccccc2o1`, the inhibition is -31.6% (inactive).

Regarding `Cc1cccc(N2CCN(Cc3nc(-c4ccccc4Cl)oc3C)CC2)n1`, the inhibition was -11.6% (inactive).

Turning to `O=C(Nc1ccc(Cl)cc1)Nc1nnc(-c2ccncc2)s1`, the inhibition is 67.3% (inactive).

`CC1=CN2C(=N)/C(=C/c3ccco3)C(=O)N=C2S1`: the inhibition is -63.4% (inactive).

With `COc1cc(/C=N/c2oc(-c3ccccc3)cc2C#N)ccc1O`, the inhibition was -15.3% (inactive).

As to `N#C/C(=C(\O)c1cc(Cl)sc1Cl)c1nc2ccccc2[nH]1`, the inhibition is 64.5% (active).

For the compound `N#Cc1ccc(-c2nc3cc(C#N)c(C#N)cc3nc2-c2ccccc2)cc1C#N`, the inhibition is 48.5% (active).

Take `CC1Cc2ccccc2N1C(=O)CN1CCC(n2nnc3cc(C(F)(F)F)ccc32)CC1` (stereo unspecified): the inhibition is 23.9% (inactive).

For `O=C(CN1CC[n+]2c(-c3cccs3)csc21)c1ccc(Br)cc1`, the inhibition is 5% (inactive).

In the case of `CC(=O)c1c(-c2ccccc2)[nH]c2ccccc12`, the inhibition is 5.8% (inactive).

In the case of `COc1cc(OC)cc(C(=O)O/N=C(\N)c2ccccn2)c1`, the inhibition is -12.2% (inactive).

As to `COc1ccc(-c2cn[nH]c2-c2ccc(OCc3ccccc3)cc2O)cc1OC`, the inhibition is 28.5% (inactive).

For the compound `O=c1c2c3c(sc2nc2n1CCC2)CCCCC3`, the inhibition is -41% (inactive).

On to `Brc1ccc(OCc2ccccc2)c(CNCc2ccncc2)c1`, for which the inhibition is 44.1% (inactive).

Regarding `O=Cc1ccc(OC(=O)CCCCC(=O)Oc2ccc(C=O)cc2)cc1`, the inhibition was 4.4% (inactive).

Turning to `O=C(Nc1nc(-c2ccc(-c3ccccc3)cc2)cs1)c1cc([N+](=O)[O-])ccc1N1CCOCC1`, the inhibition was -31.8% (inactive).

Turning to `Cc1ccc(Nc2ccccc2N)cc1`, the inhibition is 59.7% (active).

In the case of `CC1CCc2cc(F)ccc2N1C(=O)CCC(=O)O` (stereo unspecified), the inhibition was -29.7% (inactive).

In the case of `C=CCNC(=O)CN(c1ccc(F)c(Cl)c1)S(C)(=O)=O`, the inhibition was -17.3% (inactive).

Consider `N#C/C(=C/c1ccc(Sc2nc3ccccc3[nH]2)o1)c1cccc(F)c1`, for which the inhibition is 76.3% (active).

`Cc1ccc(/C=C/C(=O)Nc2nc3ccccc3[nH]2)cc1`: the inhibition is -16.1% (inactive).

For `Cn1c(=O)c(C(=O)Nc2cnccn2)c(O)c2ccccc21`, the inhibition is -52.8% (inactive).

For `CS(=O)(=O)c1nc(-c2ccc(F)cc2)cc(C(F)(F)F)n1`, the inhibition was 103% (active).

Regarding `CCc1ccccc1NC(=S)NCCSc1ccc(Cl)cc1`, the inhibition was -3.7% (inactive).
